Compounds without any hit were thinned out: in the full panel of roughly 83,000, 20% have a hit.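 Single-concentration screen, 48 h exposure, 96-well plates. Endpoint: percent growth. Below 10 = active.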 Activity calls are given as the source filed them.
Key:
Assay in all cases: NCI-60 one-dose screen, 48 h (100 = growth as untreated, 0 = no growth, -100 = all killed)
[1] = tested on: NCI-H23 lung; conditions: 10 µM unless noted
[2] = tested on: NCI-H226 lung; conditions: 10 µM unless noted
[3] = tested on: NCI-H322M lung; conditions: 10 µM unless noted
[4] = tested on: HOP-62 NSCLC; conditions: 10 µM unless noted
[5] = tested on: NCI-H460 lung; conditions: 10 µM unless noted
[6] = tested on: HOP-92 NSCLC; conditions: 10 µM unless noted
[7] = tested on: NCI-H522 lung; conditions: 10 µM
[8] = tested on: 786-0 renal; conditions: 10 µM unless noted
[9] = tested on: COLO 205 colon; conditions: 10 µM unless noted
[10] = tested on: DU-145 prostate; conditions: 10 µM unless noted
[11] = tested on: K-562 leukemia; conditions: 10 µM unless noted
[12] = tested on: MALME-3M melanoma; conditions: 10 µM unless noted
[13] = tested on: MDA-MB-231 breast; conditions: 10 µM unless noted
[14] = tested on: RXF 393 renal; conditions: 10 µM unless noted
[15] = tested on: SF-268 CNS; conditions: 10 µM unless noted
[16] = tested on: SF-295 CNS; conditions: 10 µM unless noted
[17] = tested on: SF-539 CNS; conditions: 10 µM unless noted
[18] = tested on: UACC-257 melanoma; conditions: 10 µM unless noted
[19] = tested on: M14 melanoma; conditions: 10 µM unless noted

Measured: growth

Nc1nc(SCc2cccnc2)c2ncn(C3OC(CO)C(O)C3O)c2n1 (configuration not stated)
inactive: [1] 97.9% | [2] 94.9% | [3] 108% | [4] 85.7% | [5] 96.6% | [6] 78.1% | [7] 102% | [8] 103% | [9] 114% | [10] 113% | [11] 113% | [12] 92.4% | [13] 94.7% | [14] 101% | [15] 90.6% | [16] 99.1% | [17] 95.1% | [18] 92.7% | [19] 97.8%

O=C(/C=C/c1cccc(O)c1)c1cccc(-n2cc(-c3ccccc3)[nH]c2=O)c1
active: [2] 3.79% | [7] -21.8% | [8] -59.7% | [10] -16.9% | [11] 1.71% | [12] 0.0704% | [13] -5.57% | [14] -62.4% | [15] 7.61% | [17] -27.4%
inactive: [1] 14.4% | [3] 21.4% | [4] 16.9% | [5] 34.8% | [6] 26.7% | [9] 83.8% | [16] 64.8% | [18] 95.6% | [19] 64.5%

COc1cc(/C=N/OC(=O)Nc2ccccc2)cc(OC)c1OC
inactive: [1] 107% | [2] 96% | [3] 92.2% | [4] 93.9% | [5] 109% | [6] 74.6% | [7] 86.2% | [8] 103% | [9] 107% | [10] 115% | [11] 107% | [12] 97.9% | [13] 92.6% | [14] 121% | [15] 107% | [16] 129% | [17] 100% | [18] 105% | [19] 107%

C[C@H]1c2cccc(O)c2C(O)=C2C(=O)[C@]3(O)C(O)=C(C(N)=O)C(=O)[C@@H](N(C)C)[C@@H]3[C@@H](O)[C@@H]21
inactive: [1] 41.5% | [2] 69.2% | [3] 44.2% | [4] 51.8% | [5] 35.9% | [6] 24.3% | [7] 45.4% | [8] 50.7% | [9] 67.8% | [10] 47.7% | [11] 37.9% | [12] 27.8% | [13] 74.6% | [14] 58.3% | [15] 28.2% | [16] 19.2% | [17] 25.6% | [18] 57.7%

CSc1nc(Nc2ccc(S(=O)(=O)Nc3ccon3)cc2)c(C#N)c(-c2ccc(Cl)cc2)n1
inactive: [1] 94.2% | [2] 95% | [3] 98.3% | [4] 106% | [5] 112% | [6] 109% | [7] 84.9% | [8] 94.7% | [9] 108% | [10] 106% | [12] 111% | [13] 102% | [14] 110% | [15] 105% | [16] 113% | [17] 106% | [18] 112% | [19] 88.1%
active: [11] -0.642%

BrC1CC(Br)c2c1c1c(c3c2C(Br)CC3Br)C(Br)CC1Br (configuration not stated)
inactive: [1] 99.7% | [2] 101% | [3] 97.7% | [4] 103% | [5] 93.4% | [6] 89.9% | [7] 84.4% | [8] 116% | [9] 105% | [10] 115% | [11] 80.9% | [12] 95.7% | [13] 98.5% | [14] 80.3% | [15] 111% | [16] 103% | [17] 92% | [18] 105% | [19] 97.7%

Oc1c(Cl)cc(Cl)c(Cl)c1Cc1c(O)c(Cl)cc(Cl)c1Cl
active: [1] -0.673% | [3] -1.98% | [5] 5.9% | [6] -21.7% | [7] -3.33% | [11] 4.84% | [12] -21.1% | [13] -13.5% | [16] -42.4% | [18] 9.73%
inactive: [2] 18% | [4] 21.5% | [8] 12.2% | [9] 70.3% | [10] 28.2% | [14] 15.1% | [15] 17.5% | [17] 21.4% | [19] 16.3%

Cc1c2oc3c(C)ccc(C(=O)OC(C)C4NC(=O)C(C(C)C)N(C)C(=O)CN(C)C(=O)C5CCCN5C(=O)C(C(C)C)NC4=O)c3nc-2c(C(=O)OC(C)C2NC(=O)C(C(C)C)N(C)C(=O)CN(C)C(=O)C3CCCN3C(=O)C(C(C)C)NC2=O)c(N)c1=O (configuration not stated)
active: [1] -7.25% | [2] -40.7% | [3] 1.84% | [4] -20.4% | [5] 5.45% | [6] -15.7% | [7] -60.1% | [8] -11.9% | [9] -63.8% | [11] 5.53% | [12] -37.6% | [13] 3.61% | [14] -78.5% | [15] -5.9% | [16] -9.17% | [17] -11.4%
inactive: [10] 11.4%

O[N+]1=CC=CCC1=S.On1ccccc1=S.[Zn]
active: [1] -53.1% | [2] -85.9% | [3] -87.3% | [4] -86.8% | [5] -70.5% | [6] -64.5% | [7] -92.4% | [8] -74.2% | [9] -74.9% | [10] -90.1% | [11] -17.7% | [12] -54.9% | [13] -81.4% | [14] -84.9% | [15] -46.6% | [16] -81.5% | [17] -64.8% | [18] -88.8%

O=C(CNc1ccc2c(c1)C(=O)c1ccccc1C2=O)Nc1ccc2c(c1)C(=O)c1ccccc1C2=O
active: [1] -70.5% | [2] -62% | [3] -95.2% | [4] -86.5% | [5] -71.6% | [6] -65.7% | [7] -96.2% | [8] -90.3% | [9] -89% | [10] -100% | [11] -30.2% | [12] -81.2% | [13] -27.7% | [14] -89.4% | [15] -94.6% | [16] -89.4% | [17] -69.3% | [18] -90.3% | [19] -79.3%

CC1CN(/N=C/c2ccc([N+](=O)[O-])o2)C(=N)O1 (configuration not stated)
inactive: [1] 97.1% | [2] 96.3% | [3] 117% | [4] 103% | [5] 96% | [6] 88.8% | [7] 87.8% | [8] 108% | [9] 113% | [10] 121% | [11] 108% | [12] 78.8% | [13] 102% | [14] 102% | [15] 90.1% | [16] 88.9% | [17] 96.9% | [18] 99.5%

CC12CCC3C(=CCc4cc(O)ccc43)C1CCC2=O (configuration not stated)
inactive: [1] 103% | [2] 102% | [3] 94.9% | [4] 99.2% | [5] 108% | [6] 99.4% | [7] 97% | [8] 105% | [9] 111% | [10] 115% | [11] 91.5% | [12] 90.5% | [13] 102% | [14] 113% | [15] 106% | [16] 92% | [17] 102% | [18] 113% | [19] 105%

NC(=O)c1cc(Br)cc(Br)c1NS(=O)(=O)c1ccccc1
inactive: [1] 100% | [2] 95.3% | [3] 94.5% | [4] 98% | [5] 102% | [6] 93.6% | [7] 100% | [8] 108% | [9] 101% | [10] 110% | [11] 122% | [12] 94.1% | [13] 88.1% | [14] 104% | [15] 108% | [16] 98.2% | [17] 98.6% | [18] 131% | [19] 101%

Cc1ccc(C2=NNC(c3sc(Cl)nc3Cl)C2)cc1 (configuration not stated)
inactive: [1] 91% | [2] 84.7% | [3] 83.2% | [4] 107% | [5] 104% | [6] 115% | [7] 18.1% | [8] 106% | [9] 99.8% | [10] 95.6% | [11] 11.7% | [12] 77.6% | [13] 92.1% | [14] 108% | [15] 98.3% | [16] 101% | [17] 118% | [18] 90.6% | [19] 86.5%

O=c1ncc(-c2ccc(C(F)(F)F)cc2)c(NC2CCCCCC2)[nH]1
active: [6] -2.61% | [12] -26.4% | [16] 3%
inactive: [1] 64.9% | [2] 71.5% | [3] 90.9% | [4] 64% | [5] 55.1% | [7] 29% | [8] 76.7% | [9] 46.2% | [10] 78.5% | [11] 30% | [13] 79% | [14] 76.4% | [15] 62.3% | [17] 91.7%

CCN1CC2=C(Nc3nc(SC)[nH]c(=O)c3C2c2cc(OC)c(OC)c(OC)c2)/C(=C/c2cc(OC)c(OC)c(OC)c2)C1 (configuration not stated)
inactive: [1] 99.2% | [2] 98.5% | [3] 95.2% | [4] 104% | [5] 106% | [6] 81.6% | [7] 81.2% | [8] 96.9% | [9] 113% | [10] 112% | [11] 90.9% | [12] 112% | [13] 104% | [14] 106% | [15] 110% | [16] 100% | [17] 104% | [18] 97% | [19] 114%
